Results on five compounds are retold here after PubChem BioAssay.

SMILES strings stand for the structures. The source made the active and inactive calls.

Experiment [1] is described as follows: small molecules captured by biotinylated probe aFSTL3 – biochemical, small-molecule microarray, fluorescence 635/667, stem cell growth factor project, primary screen (AID 1064).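 Note: measures binding of the biotinylated anti-FSTL3 antibody to printed compounds.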 Conditions: higher = more signal.
The nature of experiment [2]: binders from COS7 lysate, DM2A8 probe, primary screen, torsin A project, cell lysate, small-molecule microarray, fluorescence 635/667 (AID 1065). Conditions: higher = more signal, COS7 lysate expressing mutant human TOR1A.
Experiment [3] is described as follows: small molecules captured by biotinylated probe aFGF2 – biochemical, small-molecule microarray, fluorescence 635/667, stem cell growth factor project, primary screen (AID 1067).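 Note: measures binding of biotinylated aFGF2 protein to printed compounds on slides; z-score merges feature fluorescence and signal-to-noise across triplicate slides.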 Conditions: higher = more signal.
A short description of experiment [4]: small molecules captured by biotinylated probe aFGF10 – biochemical, small-molecule microarray, fluorescence 635/667, stem cell growth factor project, primary screen (AID 1071).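 Note: score merges 667 nm spot intensity and signal to noise from triplicate slides.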 Conditions: higher = more signal.
The target of experiment [5] is Neurogenic locus notch homolog protein 2 (Homo sapiens) (UniProt Q04721). The experiment in a line: small molecules binding Notch2 protein – biochemical, small-molecule microarray, 635 nm fluorescence, stem cell growth factors, primary screen (AID 1073). The settings on record: higher = more signal.
For experiment [6], the target named is Pro-neuregulin-1, membrane-bound isoform (Homo sapiens) (UniProt Q02297). The experiment in a line: small molecules binding neuregulin-1 protein – biochemical, small-molecule microarray, fluorescence 635/667, psychiatric disease protein project, primary screen (AID 1075).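 Note: score combines 667 nm spot fluorescence with signal to noise.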 Conditions: NRG1 binding, 635 nm fluorescence, higher = more signal.
Pro-neuregulin-1, membrane-bound isoform (Homo sapiens), sequence (Q02297 whole entry, looked up, the tested form may be a part, canonical isoform): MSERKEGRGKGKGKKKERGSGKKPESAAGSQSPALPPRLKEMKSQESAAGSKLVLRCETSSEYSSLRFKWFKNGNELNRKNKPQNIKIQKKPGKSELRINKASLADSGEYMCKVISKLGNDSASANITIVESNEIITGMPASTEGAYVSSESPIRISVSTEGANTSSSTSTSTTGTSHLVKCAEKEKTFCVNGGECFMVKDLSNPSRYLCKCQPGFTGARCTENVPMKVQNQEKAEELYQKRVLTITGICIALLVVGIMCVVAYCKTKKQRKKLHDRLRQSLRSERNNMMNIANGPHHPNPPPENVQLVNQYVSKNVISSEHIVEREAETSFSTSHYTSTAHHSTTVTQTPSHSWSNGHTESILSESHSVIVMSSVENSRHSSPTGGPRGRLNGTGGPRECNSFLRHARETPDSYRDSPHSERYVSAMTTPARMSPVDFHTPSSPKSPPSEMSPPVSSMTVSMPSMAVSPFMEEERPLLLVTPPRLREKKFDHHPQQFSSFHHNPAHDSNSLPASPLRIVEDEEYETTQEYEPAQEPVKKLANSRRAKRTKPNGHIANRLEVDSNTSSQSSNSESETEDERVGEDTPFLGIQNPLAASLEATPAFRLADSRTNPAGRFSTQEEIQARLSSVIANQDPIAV
For experiment [7], the system named is Neuregulin-1 EGF-like domain. The experiment in a line: small molecules binding NRG1 EGF domain – biochemical, small-molecule microarray, 635 nm fluorescence, primary screen (AID 1081).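 Note: binding of the protein to compounds printed on small-molecule microarray slides.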 The settings on record: higher = more signal.
The nature of experiment [8]: FRG1 expression reporter modulators in myotubes – cell-based, C2C12 myotubes, firefly/Renilla luciferase, luminescence, FRG1 inhibition for FSHD, primary screen (AID 1084). The settings on record: FRG1 promoter luciferase, higher = more signal, called active from +8 up or from −8 down.
Experiment [9] can be described thus: small molecules captured by biotinylated probe aFST – biochemical, small-molecule microarray, fluorescence 635/667, stem cell growth factor project, primary screen (AID 1086).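 Note: score merges 667 nm fluorescence with signal-to-noise of each printed compound spot.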 The settings on record: higher = more signal.
The nature of experiment [10]: binders of probe aHhip on microarray, primary screen, stem cell growth factor project, biochemical, small-molecule microarray, fluorescence 635/667 (AID 1087).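 Note: score merges spot fluorescence at 667nm with spot signal to noise ratio.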 The settings on record: higher = more signal.
Experiment [11] deals with PRMT1 (protein arginine N-methyltransferase 1). The experiment in a line: small molecules binding arginine methyltransferase PRMT1 – biochemical, small-molecule microarray, 635 nm fluorescence, primary screen (AID 1088).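 Note: binding of Prmt1 protein to compounds spotted on small-molecule microarray slides.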 Conditions: higher = more signal.
Experiment [12] is described as follows: growth effects on S. cerevisiae YJM789 – YJM789 clinical isolate, OD600, 24 h, basal, primary screen (AID 1089).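 Note: growth of clinical yeast isolate S. cerevisiae YJM 789 seeded 1000 cells per well; test concentration not given here.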 Conditions: higher = more signal, called active from +8 up or from −8 down.
Experiment [13] in a line: S. pombe growth modifiers, basal conditions – strain 972, OD600, 24 h, no modulator, primary screen (AID 1090).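 Note: basal condition with compound alone and no growth modifier present; test concentration not given here.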 Conditions: S. pombe 972 growth, higher = more signal, called active from +8 up or from −8 down.
Experiment [14] is described as follows: budding yeast growth modifiers under rapamycin – strain BY4716, OD600, 96 h, primary screen (AID 1091). Note: test concentration not given here. The settings on record: S. cerevisiae BY4716 + rapamycin, higher = more signal, called active from +8 up or from −8 down.
Experiment [15] concerns the target Torsin-1A-interacting protein 2 (Homo sapiens) (UniProt Q8NFQ8). Put plainly: small molecules binding lysate-expressed LULL1 – cell lysate, human LULL1 lysate, 635/667 nm fluorescence, primary screen (AID 1092).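 Note: probe is lysate of COS7 cells overexpressing human LULL1; score merges per-feature 667 nm fluorescence with signal-to-noise.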 The settings on record: small-molecule microarray, hLULL1 lysate binding, 635 nm fluorescence; higher = more signal.
Experiment [16] is described as follows: optical density change of DRC41 E. coli – strain DRC41, OD650, 24 h, E. coli filamentation project, primary screen (AID 1093).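 Note: MC1000 strain lacking acrAB efflux and sulA so SOS filamentation is blocked; test concentration not given here.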 The settings on record: E. coli DRC41 growth, higher = more signal, called active from +8 up or from −8 down.
Experiment [17] in a line: probe aLefty2 binding to arrayed compounds – biochemical, biotinylated probe, 635/667 nm fluorescence, primary screen (AID 1094).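 Note: score merges spot fluorescence near 667 nm with spot signal-to-noise ratio.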 The settings on record: small-molecule microarray, higher = more signal.
The test system of experiment [18] is Noggin (protein binding on small-molecule microarray). Put plainly: small molecules binding Noggin protein – biochemical, 635/667 nm fluorescence, primary screen (AID 1095).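 Note: score merges 667 nm feature fluorescence with signal to noise over triplicate slides.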 The settings on record: 635 nm fluorescence, higher = more signal.
For experiment [19], the target named is Neurogenic locus notch homolog protein 3 (Homo sapiens) (UniProt Q9UM47). Put plainly: small molecules binding NOTCH3 protein – biochemical, 635/667 nm fluorescence, primary screen (AID 1096). The settings on record: small-molecule microarray, 635 nm fluorescence, higher = more signal.
Neurogenic locus notch homolog protein 3 (Homo sapiens), sequence (Q9UM47 whole entry, looked up): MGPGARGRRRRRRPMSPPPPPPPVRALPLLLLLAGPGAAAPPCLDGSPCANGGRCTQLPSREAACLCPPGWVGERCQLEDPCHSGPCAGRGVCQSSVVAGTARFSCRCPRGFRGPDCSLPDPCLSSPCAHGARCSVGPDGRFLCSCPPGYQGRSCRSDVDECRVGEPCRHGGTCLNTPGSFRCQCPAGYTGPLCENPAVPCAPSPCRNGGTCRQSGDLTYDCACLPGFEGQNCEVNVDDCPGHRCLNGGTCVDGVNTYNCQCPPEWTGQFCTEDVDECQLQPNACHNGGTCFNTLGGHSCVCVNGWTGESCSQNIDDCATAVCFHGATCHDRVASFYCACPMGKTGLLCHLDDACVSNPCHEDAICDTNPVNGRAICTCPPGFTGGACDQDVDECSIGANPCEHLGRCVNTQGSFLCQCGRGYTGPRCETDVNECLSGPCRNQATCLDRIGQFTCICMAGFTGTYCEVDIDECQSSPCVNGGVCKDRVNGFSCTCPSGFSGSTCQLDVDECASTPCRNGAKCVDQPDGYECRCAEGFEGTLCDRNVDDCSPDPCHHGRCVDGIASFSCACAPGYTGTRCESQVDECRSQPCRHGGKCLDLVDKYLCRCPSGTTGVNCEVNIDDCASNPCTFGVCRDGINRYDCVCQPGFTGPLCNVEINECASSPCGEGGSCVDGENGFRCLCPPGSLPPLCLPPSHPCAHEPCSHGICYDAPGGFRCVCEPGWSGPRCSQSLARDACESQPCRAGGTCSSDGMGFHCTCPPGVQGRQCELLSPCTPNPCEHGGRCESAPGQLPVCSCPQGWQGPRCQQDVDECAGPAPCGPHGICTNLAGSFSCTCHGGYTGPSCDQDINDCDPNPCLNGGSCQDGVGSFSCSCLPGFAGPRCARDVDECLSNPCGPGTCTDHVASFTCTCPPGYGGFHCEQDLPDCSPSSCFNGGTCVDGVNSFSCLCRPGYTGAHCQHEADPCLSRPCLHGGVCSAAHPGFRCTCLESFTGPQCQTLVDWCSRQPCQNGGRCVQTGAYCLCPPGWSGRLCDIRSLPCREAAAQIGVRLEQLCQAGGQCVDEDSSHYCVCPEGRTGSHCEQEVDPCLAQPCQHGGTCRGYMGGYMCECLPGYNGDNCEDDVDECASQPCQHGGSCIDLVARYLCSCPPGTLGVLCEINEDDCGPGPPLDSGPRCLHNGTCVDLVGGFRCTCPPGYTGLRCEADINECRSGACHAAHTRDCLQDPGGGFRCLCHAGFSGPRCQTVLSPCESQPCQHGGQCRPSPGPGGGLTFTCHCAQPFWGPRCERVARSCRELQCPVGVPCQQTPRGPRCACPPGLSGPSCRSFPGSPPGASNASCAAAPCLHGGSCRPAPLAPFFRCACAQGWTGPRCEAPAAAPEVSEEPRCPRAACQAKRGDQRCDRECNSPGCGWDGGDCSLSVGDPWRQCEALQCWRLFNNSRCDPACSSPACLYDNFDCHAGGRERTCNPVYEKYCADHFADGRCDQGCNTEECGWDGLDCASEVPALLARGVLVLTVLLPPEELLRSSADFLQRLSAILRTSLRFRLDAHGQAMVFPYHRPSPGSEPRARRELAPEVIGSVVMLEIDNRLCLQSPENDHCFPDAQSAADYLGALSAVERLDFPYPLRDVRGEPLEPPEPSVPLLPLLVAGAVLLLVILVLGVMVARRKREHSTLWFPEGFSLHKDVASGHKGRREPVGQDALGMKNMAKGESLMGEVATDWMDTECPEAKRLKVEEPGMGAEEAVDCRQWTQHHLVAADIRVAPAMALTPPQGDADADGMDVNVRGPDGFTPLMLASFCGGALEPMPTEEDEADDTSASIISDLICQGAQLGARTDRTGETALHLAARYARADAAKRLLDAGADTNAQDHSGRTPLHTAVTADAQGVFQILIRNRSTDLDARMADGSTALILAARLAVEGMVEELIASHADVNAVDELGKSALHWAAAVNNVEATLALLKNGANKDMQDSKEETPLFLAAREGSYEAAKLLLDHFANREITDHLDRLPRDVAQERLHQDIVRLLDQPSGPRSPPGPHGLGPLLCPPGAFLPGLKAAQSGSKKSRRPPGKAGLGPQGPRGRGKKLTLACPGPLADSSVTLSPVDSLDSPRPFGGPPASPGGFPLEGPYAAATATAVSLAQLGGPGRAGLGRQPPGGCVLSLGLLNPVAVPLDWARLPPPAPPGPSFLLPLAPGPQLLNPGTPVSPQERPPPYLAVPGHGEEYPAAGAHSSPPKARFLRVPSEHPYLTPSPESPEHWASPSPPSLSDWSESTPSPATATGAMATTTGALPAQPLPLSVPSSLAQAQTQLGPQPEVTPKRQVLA
Experiment [20] can be described thus: probe aEGFR binding to arrayed compounds – biochemical, biotinylated probe, 635/667 nm fluorescence, primary screen (AID 1097).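 Note: probe is a biotinylated anti-EGFR antibody binding compounds printed on slides; score combines fluorescence near 667 nm and signal to noise of each spot.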 The settings on record: small-molecule microarray, higher = more signal.

Torsin-1A-interacting protein 2 (Homo sapiens), sequence (Q8NFQ8 whole entry, looked up): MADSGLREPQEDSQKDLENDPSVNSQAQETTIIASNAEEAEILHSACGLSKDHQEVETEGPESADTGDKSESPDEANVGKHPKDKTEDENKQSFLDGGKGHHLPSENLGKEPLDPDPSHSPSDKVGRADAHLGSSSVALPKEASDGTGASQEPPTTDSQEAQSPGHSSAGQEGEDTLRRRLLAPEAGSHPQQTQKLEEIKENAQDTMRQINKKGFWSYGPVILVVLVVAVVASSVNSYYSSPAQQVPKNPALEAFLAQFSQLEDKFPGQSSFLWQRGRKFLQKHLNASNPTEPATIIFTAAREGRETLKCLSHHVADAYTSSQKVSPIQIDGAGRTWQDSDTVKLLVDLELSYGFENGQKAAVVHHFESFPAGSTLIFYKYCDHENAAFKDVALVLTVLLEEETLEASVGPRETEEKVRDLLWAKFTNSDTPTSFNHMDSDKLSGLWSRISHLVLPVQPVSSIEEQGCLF

For `CO[C@H]1O[C@H](CO)[C@@H](OC(=O)Nc2ccc3c(c2)OCO3)[C@H](OC(=O)Nc2ccc3c(c2)OCO3)[C@H]1OC(=O)Nc1ccc2c(c1)OCO2`, the composite z-score in experiment [1] is 0.0472; in experiment [2], -0.235; in experiment [3], 0.0575; in [4], 0.844; in [5], 1.39; in experiment [6], 1.83. Also, the composite z-score in experiment [7] is 1.25; in experiment [9] it was 0.634; in experiment [10] it was -0.0296; in [11], 1.54; in experiment [15], 3.5; in experiment [17], 0.151. In addition, the composite z-score in experiment [18] was 0.816; in experiment [19], 1.03; in experiment [20] it was -0.0455. The z-score is 6.05 (inactive) in experiment [8]; 1.68 (inactive) in experiment [12]; 0.861 (inactive) in [13]; 3.19 (inactive) in experiment [14]; 0.922 (inactive) in experiment [16].

`[N-]=[N+]=Nc1ccccc1[C@@H]1OC(c2ccc(OCCCO)cc2)=N[C@]1(CCS(=O)(=O)c1ccccc1)C(=O)O`: the composite z-score in [1] came to 0.0639; in experiment [2], 0.459; in experiment [3], 0.079; in experiment [4], 0.839; in experiment [5] it was 1.57; in experiment [6], 1.53. Also, the composite z-score in experiment [7] is 0.862; in [9], 0.912; in experiment [10], 0.151; in experiment [11] it was 1.56; in experiment [15], 3.39; in experiment [17], -0.013. Further, the composite z-score came to 0.61 in experiment [18], 1.01 in experiment [19] and 0.172 in [20]. Also, the z-score in [8] is 3.39 (inactive); in experiment [12], 1.57 (inactive); in [13], -3.97 (inactive); in [14] it was -1.63 (inactive); in experiment [16], 0.777 (inactive).

`COc1ccc([Si](C)(C)[C@@H]2[C@@H](CC(=O)N3Cc4ccccc4C[C@H]3CO)O[C@]3(C(=O)N(Cc4cccc(N5C(=O)COc6ccccc65)c4)c4ccccc43)[C@H]2C)cc1`: the composite z-score in [1] was -0.562; in experiment [2], 0.608; in [3], -0.1; in [4], 0.41; in experiment [5], 0.244; in experiment [6] it was 1.57. For the same compound, the composite z-score is 0.725 in experiment [7]; 0.0559 in [9]; -0.451 in [10]; 1.49 in experiment [11]; 1.25 in experiment [15]; -0.15 in experiment [17]. Moreover, the composite z-score in [18] is 0.812; in [19], 1.14; in experiment [20], -0.0981. In addition, the z-score in [8] is -2.29 (inactive); in experiment [12], -1.38 (inactive); in experiment [13] it was 0.553 (inactive); in experiment [14], 3.67 (inactive); in experiment [16], 2.33 (inactive).

For `O=C1[C@H]2C=C(Br)[C@H](C[C@@H]2OCCOCCO)[C@@]12CO2`, the composite z-score is 0.0321 in experiment [1]; -0.0798 in [2]; -0.103 in experiment [3]; 0.373 in experiment [4]; 0.473 in [5]; -0.151 in experiment [6]. Further, the composite z-score in experiment [7] was 0.437; in experiment [9], 0.0751; in experiment [10] it was -0.0994; in [11], -0.223; in [15] it was 0.0385; in experiment [17] it was -0.111. The composite z-score in experiment [18] was 0.595; in experiment [19], 0.235; in experiment [20], 0.0974. For the same compound, the z-score is -0.0763 (inactive) in experiment [8]; 0.85 (inactive) in experiment [12]; 0.397 (inactive) in experiment [13]; 1.19 (inactive) in experiment [14]; -0.922 (inactive) in experiment [16].

With `Cc1ccc(F)cc1S(=O)(=O)N[C@@H]1CCN(Cc2ccc(C(F)(F)F)cc2)C1`, the composite z-score in experiment [1] was -0.234; in experiment [2] it was 0.588; in experiment [3], -0.198; in experiment [4], -1.06; in experiment [5] it was -1.26; in [6], 0.0824. Further, the composite z-score in experiment [7] is -0.19; in experiment [9], -0.47; in experiment [10], -0.283; in experiment [11] it was 1.14; in [15], 1.08; in experiment [17] it was -0.227. The results for the composite z-score in experiment [18], in experiment [19] and in experiment [20] were 0.412, -0.145 and -0.218, respectively. Further, the z-score was -3.87 (inactive) in experiment [8]; -1.27 (inactive) in [12]; -20.3 (active) in [13]; -1.1 (inactive) in experiment [14]; -4.8 (inactive) in experiment [16].
